From PubChem BioAssay
MBNL1-CUG inh: blocks human MBNL1 binding to CUG repeat RNA. Q9NR56. TR-FRET MBNL1-His/biotin-(CUG)12 binding, 665/545 ratio. Potency, µM (highest dose often 57.5 µM), without a hit: at the highest dose activity change, negative = inhibition, hits mostly inhibitors. 280,000 tested, 0.036% active. AID 2675; active = well fitted inhibition curve with a large enough effect in the signal ratio, with a control signal flat, not every such curve was filed as active; inconclusive = small, poorly fitted or top-dose-only effect, or effect the other way, or a change in a side signal; inactive = no such curve, though single readings can be large or run the other way; the % refers to the signal ratio; note: potency is the fitted concentration of half-maximal effect; % is set by controls: 0 for no effect and ±100 for the full control effect
Target sequence (Q9NR56 whole entry, looked up): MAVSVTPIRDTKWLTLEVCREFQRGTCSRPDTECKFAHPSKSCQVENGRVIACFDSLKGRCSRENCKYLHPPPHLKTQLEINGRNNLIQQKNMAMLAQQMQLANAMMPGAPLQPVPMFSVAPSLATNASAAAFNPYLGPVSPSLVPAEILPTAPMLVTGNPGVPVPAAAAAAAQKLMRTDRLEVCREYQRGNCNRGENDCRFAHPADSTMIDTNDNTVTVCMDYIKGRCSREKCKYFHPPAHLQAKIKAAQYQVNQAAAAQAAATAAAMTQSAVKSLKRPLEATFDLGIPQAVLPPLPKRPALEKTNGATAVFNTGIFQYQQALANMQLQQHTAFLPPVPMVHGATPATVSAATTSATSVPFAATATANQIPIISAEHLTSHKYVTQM
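His-tagged MBNL1 binding to biotinylated (CUG)12 RNA was measured by TR-FRET using terbium anti-His antibody (0.055 ng/ul final) and streptavidin-XL665 (5 nM final). Compounds were titrated 92 nM to 58 uM; 60 min at room temperature.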
TRHR agonist: agonists of human TRH receptor; TRHR cells, calcium flux fluo-8, FDSS agonist mode; AID 493084; activation, % at 2 µM; 360,000 tested, 0.18% active; in the data active = activation above about 30%; note: 0% is about no effect
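TRHR-expressing cells, plated overnight in medium with 10% serum, were loaded with fluo-8 calcium dye at room temperature. After a 10 s baseline, library compound was pin-added and calcium release was recorded kinetically (ex 480/em 530) as agonist response.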
Epigenetic reg: epigenetic control regulation, reporter derepression. murine LDR cells, GFP reporter derepression, 30 h. Potency, µM (series often up to 53.9 µM), without a hit: top-dose GFP activation, hits mostly activators. 280,000 tested, 0.2% active. AID 1865; note: potency is the fitted concentration of half-maximal effect; % of control where 0% means no effect; nearly all actives have a fitted effect of over 60% in size
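Murine LDR cells bearing a silenced CMV-driven GFP reporter were exposed to compound for 30 h at 37 C. After PBS washes, GFP-positive cells (20-120 um objects) counted by laser-scanning microplate cytometry.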
CBFb-RUNX1 inh: inhibitors of human CBF-beta and RUNX1 interaction; AlphaScreen CBFb-His/RUNX1-biotin binding, biochemical; Potency, µM (top dose mostly 59.8 µM), for inactives: at the highest dose activity, negative = inhibition, actives largely listed as inhibitors; 230,000 tested, under 10 active; note: % of control where 0% means no effect
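Compounds were screened at multiple concentrations against a preformed CBF-beta(His)/RUNX1(biotin) complex (30 nM of each) for 15 min at room temperature, followed by 90 min with nickel and streptavidin beads and AlphaScreen reading.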
TRHR enhancer: allosteric enhancers of human TRH receptor | P34981 | TRHR cells, fluo-8 calcium fluorescence, EC20 TRH enhancement | enhancement, % at 2 µM | 360,000 tested, 0.66% active | AID 493056; in the data active = enhancement above about 30%; note: 0% is about no effect
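Enhancer read-out: after compound pinning and an initial kinetic agonist-mode read, an EC20 of TRH (10 nM final) was injected and fluo-8 calcium signal (Ex 480/Em 530) followed at 1 s/cycle for 100 cycles in TRHR-expressing cells.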
IL-2 act: activators of IL-2. activation, % (series mostly up to about 46 µM). IL-2 activation reporter assay, cell-based qHTS; stimulated with anti-CD3/CD4/CD28 beads; in transgenic mouse T cells. 360,000 tested, 0.065% active; in the data active = activation above about 50%; inconclusive = mostly about 30% to 49%; note: 0% is about no effect
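Readout: EGFP and DsRed signals by fluorescent plate cytometry. Unstimulated transgenic mouse T cells received compound 60 min before antibody-bead stimulation, then incubated 18 h at 37 degrees C.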
Starred values were filed as active, the others as inactive; ? = inconclusive; / = not tested or not shown; ! = not active in a repeat; [ ] = dose if it differs, or a comment. In the library only some 0.88% were active in any assay of this set; here they are far more common. Unless noted, calls come from the whole dose curve; as a rule, active = well fitted curve in the direction sought with a large enough effect; inconclusive = small, poorly fitted or top-dose-only effect, or another doubt; inactive = no such curve, though single readings can be large; an effect the other way counts as inactive or inconclusive.

SMILES	MBNL1-CUG inh	TRHR agonist	Epigenetic reg	CBFb-RUNX1 inh	TRHR enhancer	IL-2 act
C=CCOn1c(=O)c(C)[n+]([O-])c2ccccc21	?	1	?	4%	0	2
CC1(C)C2([N+](=O)[O-])CN3CC1([N+](=O)[O-])CN(C2)C3C(O)C(O)C(O)CO (stereo unspecified)	-2%	1	2%	8%	31*	-1
CN(C1CCS(=O)(=O)C1)S(=O)(=O)c1ccccc1 (stereo unspecified)	6%	-1	0%	1%	30*	1
COC(=O)C1(C(=O)OC)CC2=CC(CC2=O)Cc2ccccc2[C@@H]1C[N+](=O)[O-] (stereo partly specified)	/	/	-1%	4%	/	/
CCCS(=O)(=O)c1c(S(=O)(=O)CCC)c2cc(C(C)(C)C)ccn2c1C(=O)c1ccc(C)cc1	/	2	1%	/	-2	/
COc1ccc(-c2nc(C)c(CCNC(=O)c3cccc(C)c3)s2)cc1OC	/	-1	3%	/	-2	/
CC(C)CN(C(=O)c1cccc([N+](=O)[O-])c1)c1c(N)n(CC(C)C)c(=O)[nH]c1=O	16%	-2	/	/	33*	-1
O=C(CNC(=O)c1ccccc1)N[C@H](C(=O)Nc1cc(C(F)(F)F)ccc1Cl)c1ccccc1	/	-1	/	/	-2	/
O=C(Nc1ccc(F)cc1)Nc1ccc2c(c1)CCC2	-1%	1	/	/	35*	-3
O=C(N/N=C/c1c(O)ccc2ccccc12)c1cccc(C(F)(F)F)c1	-15%	99*	-1%	-8%	14	5
COC(=O)c1[nH]c2cc(OC)c(OC)cc2c1/C=N/Nc1ccccc1	?	0	/	/	-7	532*
CC1CCN(c2ccc3c(c2)S(=O)(=O)c2cccc(C(=O)NCc4cccc(F)c4)c2C3=O)CC1	/	53*	/	/	-1	20
Cc1ccc(NC(=O)CN2C(=O)N/C(=C/c3ccc(C)s3)C2=O)cc1	0%	8	?	5%	-6	53*
CCOc1ccc(CN(C(=O)c2nc(SC)ncc2Cl)C2CCS(=O)(=O)C2)cc1 (stereo unspecified)	/	0	-2%	/	-3	/
Cc1cccc(C2=N[C@@H](Cc3ccccc3)CO2)c1	/	/	-5%[96.6 µM]	32%[89.1 µM]	/	/
CCOc1ccccc1NC(=O)Cn1c(=O)n(Cc2ccco2)c(=O)c2cccnc21	/	0	0%	/	44*	/
Cn1c(=O)n(C)c2cc([N+](=O)[O-])c(N3CCN(C(=O)c4cccc(Cl)c4)CC3)cc21	?	0	-1%	-6%	38*	0
Cc1ccc(Cl)cc1N1CCN(C(=O)c2cc(S(=O)(=O)N3CCC(C)CC3)cn2C)CC1	/	0	1%	/	3	/
COC(=O)C1=C[C@@H](C(=O)OC)[C@@H]2C3=C(C(=O)[C@@]2(C)NC(=O)c2ccccc2)[C@H](C)[C@@H]2C(=O)N(Cc4ccccc4)C(=O)[C@@H]2[C@@H]3C1	/	/	/	-12%	/	/
Cc1cccc(CC(=O)NC2CCN(C)CC2)c1	-14%	0	/	/	40*	0
CCN(CC)S(=O)(=O)c1cc(-c2nnc(Nc3ccc(OC)c(C(N)=O)c3)c3ccccc23)ccc1C	/	-1	2%	/	-3	/
O=C(C1=C[C@@H](c2csc3ccccc23)C[C@@H](OCc2ccc(CO)cc2)O1)N1CCN(Cc2ccccc2)CC1	8%	1	?	-23%	31*	0
O=C(CN1C(=O)c2cccc3cccc1c23)Nc1ccccc1Br	/	0	3%	/	0	/
O=c1[nH]c(N2CCN(c3ccccc3)CC2)nc2c1CCC2	4%	0	0%	4%	-3	-4
COc1ccc2o/c(=N/NC(=O)c3cccs3)c(C(N)=O)cc2c1	?	3	18µM*	-9%	-4	0
SMILES	MBNL1-CUG inh	TRHR agonist	Epigenetic reg	CBFb-RUNX1 inh	TRHR enhancer	IL-2 act
CC(C)NS(=O)(=O)c1ccc(NC(=O)C(C)OC(=O)CCCOc2ccccc2)cc1 (stereo unspecified)	/	0	/	/	30*	0
O=C(CN1C(=O)c2cccc3cccc1c23)Nc1ccc2c(c1)OCO2	12%	-2	-2%	1%	31*	-1
CCC1CCc2nc3sc(C(=O)Nc4ccc(C)cc4)c(N)c3cc2C1 (stereo unspecified)	/	0	3%	/	-3	/
COc1cc(OC)cc(C(=O)NC2CCCN(Cc3ccc(Cl)cc3)C2)c1 (stereo unspecified)	-2%	0	/	/	2	0
CCc1ccc(CNC(=O)c2ccc3c(c2)nc2n3CCCCC2)cc1	/	0	-3%	/	0	/
CCOC(=O)CCCCNCc1ccccc1	-3%	0	-1%	5%	30*	-2
O=C(CCCC(=O)c1ccccc1)Nc1ccc(F)cc1	-7%	-1	/	/	-4	2
CCCCCNC(=O)C(C#N)c1nc2ccccc2nc1N1CCCC1 (stereo unspecified)	-4%	1	0%	7%	0	150*
CCCCOC(=O)Nc1ccc2c(C)cc(=O)oc2c1	?	0	-2%	8%	40*	-2
COc1ccc(/C(C)=N\NC(=O)CSc2nnc(C)s2)cc1	-2%	0	1%	-1%	-3	1
Cc1cc(-c2ccccc2)c2c3c(c(-c4ccccc4)n2n1)c(=O)n(C)c(=O)n3C	-3%	0	?	-3%	-14	70*
CC(C)COc1ccc(C(=O)Nc2scc(-c3ccc(Br)cc3)c2C(=O)OC(C)C)cc1	/	0	-2%	/	31*	/
O=C(c1cc2ccc3cccnc3c2[nH]1)N1CCN(c2ccc(Cl)cc2)CC1	/	1	-1%	/	6	/
CC(C)(C)NC[C@H](O)c1ccc(O)c(CO)c1	/	/	-2%	5%[21.7 µM]	/	/
O=C(NC1CCN(Cc2ccccc2)C1)c1cc(COc2ccc(F)cc2F)on1 (stereo unspecified)	2%	0	0%	6%	31*	0
Cc1ccc(-c2nc(S(=O)(=O)c3ccc(C)cc3)c(SCC(=O)NC3CCCCC3)o2)cc1	/	0	1%	/	-2	/
CCN(Cc1cccs1)C(=O)CN1C(=O)NC(c2ccccc2)(c2ccccc2)C1=O	/	1	/	/	35*	0
O=C(Nc1ccccc1)Nn1cnnc1	?	-1	/	/	-10	2
CCCCN(Cc1cc2cc(C)ccc2[nH]c1=O)C(=O)c1ccccn1	-3%	0	-1%	6%	30*	0
